Data: PubChem BioAssay (NCATS)
Activity calls are given as the source filed them. Unless noted, the call rests on the fitted dose curve; in most records, active means well fitted curve in the direction sought with a large enough effect; inconclusive means small, poorly fitted or top-dose-only effect, or another doubt; inactive means no such curve, though single readings can be large; an effect the other way counts as inactive or inconclusive.

Columns and labels:
[1] = Cell Viability - LYMP2-011 (AID 969);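 further: 0% = DMSO only and full inhibition = 92 µM tetraoctylammonium bromide; nearly all actives have a fitted effect of over 60% in size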
In short: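 Human lymphoblastoid cells (2500/well) were plated in complete medium, preincubated 5 hr at 37 C, then exposed to compounds for 24 hr at 37 C. Intracellular ATP was read by CellTiter-Glo luminescence, and AC50 came from Hill-equation concentration-response fits.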

[2] = Cell Viability - LYMP2-013 (AID 970);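 further: series mostly up to about 92 µM; 0% = DMSO only and full inhibition = tetraoctylammonium bromide control; nearly all actives have a fitted effect of over 55% in size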
In short: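 Human lymphoblastoid cells, 2500/well, were preincubated 5 hr at 37 C, then treated with compounds for 24 hr at 37 C in complete medium. Intracellular ATP was read by CellTiter-Glo luminescence; AC50 from Hill-equation fits of concentration-response data.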

[3] = Cell Viability - LYMP2-015 (AID 971);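 further: 0% = DMSO only and full effect = 92 µM tetraoctylammonium bromide; nearly all actives have a fitted effect of over 55% in size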
In short: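 Human lymphoblastoid cells (2500/well) in complete medium were preincubated 5 hr at 37 C, then compound-treated 24 hr at 37 C. Intracellular ATP was read by CellTiter-Glo luminescence after 30 min at room temperature; AC50 came from Hill-equation concentration-response fits.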

[4] = Cell Viability - LYMP2-017 (AID 972); further: series mostly up to about 92 µM; on the % scale 0 is the no-effect control and ±100 the full control effect; nearly all actives have a fitted effect of over 55% in size
In short: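 Human lymphoblastoid cells (2500/well) were seeded in complete medium, held 5 hr at 37 C, then exposed to compounds for 24 hr at 37 C. Intracellular ATP was read by CellTiter-Glo luminescence after 30 min at room temperature, with AC50 values from Hill-equation fits.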

[5] = Cell Viability - LYMP2-019 (AID 973);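 further: 0% = DMSO alone and full effect = 92 µM tetraoctylammonium bromide; nearly all actives have a fitted effect of over 55% in size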
In short: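 Human lymphoblastoid cells were seeded at 2500 cells/well, preincubated 5 hr at 37 C, then exposed to compounds for 24 hr at 37 C in complete medium. Intracellular ATP was measured by CellTiter-Glo luminescence; AC50 from Hill fits.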

[6] = Cell Viability - LYMP2-021 (AID 974)
In short: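 Human lymphoblastoid cells (2500/well) were preincubated 5 hr at 37 C, then exposed to compounds for 24 hr at 37 C in complete medium. Intracellular ATP was read by CellTiter-Glo luminescence; AC50 came from Hill-equation fits of concentration-response data.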

[7] = Cell Viability - LYMP2-023 (AID 975)
In short: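 Human lymphoblastoid cells (2500/well) were preincubated 5 hr at 37 C, then exposed to compounds for 24 hr at 37 C in complete medium. Cellular ATP was read by CellTiter-Glo luminescence, and AC50 came from Hill-equation fits.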

[8] = Cell Viability - LYMP2-002 (AID 977);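 further: series mostly up to about 92 µM; plate controls were DMSO only for no effect and 92 µM tetraoctylammonium bromide for full effect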
In short: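 Luminescent ATP readout (CellTiter-Glo, 30 min room temperature) after 24 h compound exposure at 37 C of a human lymphoblastoid line, 2500 cells/well. AC50 values derived by standard Hill fitting of qHTS concentration-response data.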

[9] = Cell Viability - LYMP2-006 (AID 978); further: series mostly up to about 92 µM; on the % scale 0 is the no-effect control and ±100 the full control effect; nearly all actives have a fitted effect of over 60% in size
In short: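 qHTS, 1536-well; 2500 cells/well, 5 hr 37 C; cpd 24 hr 37 C; CellTiter-Glo 30 min RT; luminescence. Tetraoctylammonium bromide pos. ctrl. AC50 via Hill eqn.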

[10] = Cell Viability - LYMP2-008 (AID 980); further: on the % scale 0 is the no-effect control and ±100 the full control effect; nearly all actives have a fitted effect of over 60% in size
In short: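 Human lymphoblastoid cells (2500/well) were plated, held 5 hr at 37 C, then exposed to compounds for 24 hr at 37 C in complete medium. Intracellular ATP was read by CellTiter-Glo luminescence; AC50 from Hill-fitted concentration-response.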

[11] = Cell Viability - LYMP2-012 (AID 982)
[12] = Cell Viability - LYMP2-014 (AID 983);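 further: series mostly up to about 92 µM; plate controls were DMSO only for no effect and 92 µM tetraoctylammonium bromide for full effect; nearly all actives have a fitted effect of over 50% in size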
In short: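 Human lymphoblastoid cells (2500/well) were pre-incubated 5 hr at 37 C, then exposed to compounds in complete medium for 24 hr at 37 C. Intracellular ATP was read by CellTiter-Glo luminescence after 30 min at room temperature; AC50 from Hill fits.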

[13] = Cell Viability - LYMP2-016 (AID 984)
In short: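 qHTS, 1536-well: 2500 LYMP2-016 cells/well, 5 hr 37 C, compound added, 24 hr 37 C, CellTiter-Glo 30 min RT, luminescence. Tetraoctylammonium bromide positive control. AC50 via Hill fit.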

[14] = Cell Viability - LYMP2-018 (AID 985);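 further: compound exposure lasted 24 hr at 37 °C; plate controls were DMSO only for no effect and tetraoctylammonium bromide at 92 µM for full effect; nearly all actives have a fitted effect of over 50% in size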
In short: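 Human lymphoblastoid cells (2500/well) were pre-incubated 5 hr at 37 C, then exposed to compounds for 24 hr at 37 C in complete medium. Viability was read as intracellular ATP by CellTiter-Glo luminescence; AC50 values came from Hill-equation fits.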

[15] = Cell Viability - LYMP2-020 (AID 986)
In short: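 Human lymphoblastoid cells, 2500/well, were pre-incubated 5 hr at 37 C, then exposed to compounds for 24 hr at 37 C in complete medium. Intracellular ATP was read by CellTiter-Glo luminescence, and AC50 was derived by Hill fitting of concentration-response data.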

[16] = Cell Viability - LYMP2-022 (AID 987)
In short: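 Human lymphoblastoid cells, 2500/well, preincubated 5 hr at 37 C, then exposed to compounds over a concentration range for 24 hr at 37 C in complete medium. Viability read as intracellular ATP by CellTiter-Glo luminescence after 30 min at room temperature; AC50 from Hill fits.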

[17] = Cell Viability - LYMP2-024 (AID 988);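 further: plate controls were DMSO only for no effect and 92 µM tetraoctylammonium bromide for full effect; nearly all actives have a fitted effect of over 60% in size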
In short: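 Human lymphoblastoid cells (2500/well) in complete medium were preincubated 5 hr at 37 C, then exposed to compounds for 24 hr at 37 C. Intracellular ATP was read by CellTiter-Glo luminescence; AC50 from Hill-equation fits of concentration-response data.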

[18] = Cell Viability - LYMP2-026 (AID 989); further: on the % scale 0 is the no-effect control and ±100 the full control effect; nearly all actives have a fitted effect of over 50% in size
In short: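 Human lymphoblastoid cells (2500/well) in complete medium were preincubated 5 hr at 37 C, then exposed to compounds for 24 hr at 37 C. Cellular ATP was read by CellTiter-Glo luminescence; AC50 from Hill-equation fits of concentration-response data.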

[19] = Cell Viability - LYMP1-002 - Assay at 40 hr (AID 994)
In short: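 Human lymphoblastoid cells, 2500/well in complete medium, were preincubated 5 hr at 37 C, then exposed to compounds for 40 hr at 37 C. Intracellular ATP was read by CellTiter-Glo luminescence after 30 min at room temperature; AC50 from Hill-equation fits.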

[20] = target: Estrogen receptor (Homo sapiens) (UniProt P03372); assay: qHTS assay for small molecule antagonists of estrogen receptor alpha signaling (AID 588513; active means well fitted curve in the direction sought with a large enough effect in the signal ratio, with a control signal flat, not every such curve was filed as active; inconclusive means small, poorly fitted or top-dose-only effect, or effect the other way, or a change in a side signal; inactive means no such curve, though single readings can be large or run the other way; the % refers to the signal ratio; further: potency means the concentration at half of the fitted maximal effect)
In short: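 Beta-lactamase reporter, antagonist mode, HEK 293 GripTite cells; 0.5nM E2 stimulus, 18 h, 37 C; CCF4 dye 2 h RT; fluorescence. IC50 and efficacy from Hill fits, normalized to E2 and DMSO.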

[21] = target: Glucocorticoid receptor (Homo sapiens) (UniProt P04150); assay: qHTS assay for small molecule agonists of glucocorticoid receptor signaling (AID 588532; active means well fitted curve in the direction sought with a large enough effect in the signal ratio, with a control signal flat; inconclusive means small, poorly fitted or top-dose-only effect, or a change in a side signal; inactive means no such curve, though single readings can be large or run the other way; the % refers to the signal ratio;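 further: 100% = dexamethasone at 0.1 µM and 0% = DMSO only wells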); settings: HeLa MMTV-bla, beta-lactamase ratio, agonist, 18 h; activation: hits give high values, percent of dexamethasone control, DMSO zero
In short: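 Stimulation of a glucocorticoid response element-driven beta-lactamase gene was measured in HeLa cells. Responses were scaled between DMSO basal and 0.1 uM dexamethasone, then fitted for half-maximal stimulation.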

[22] = target: Glucocorticoid receptor (Homo sapiens) (UniProt P04150); assay: qHTS assay for small molecule antagonists of glucocorticoid receptor signaling (AID 588533; active means well fitted inhibition curve with a large enough effect in the signal ratio, with a control signal flat, not every such curve was filed as active; inconclusive means small, poorly fitted or top-dose-only effect, or effect the other way, or a change in a side signal; the % refers to the signal ratio;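 further: cells stimulated with 2 nM dexamethasone as agonist; potency means the concentration at half of the fitted maximal effect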)
In short: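 Antagonist-mode qHTS: compound titrations added to GRE-bla HeLa cells, then dexamethasone 2 nM final; 18 h, 37 C. CCF4 FRET fluorescence normalized to dexamethasone and DMSO; IC50 from Hill fit.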

[23] = target: Peroxisome proliferator-activated receptor delta (Homo sapiens) (UniProt Q03181); assay: qHTS assay for small molecule agonists of peroxisome proliferator-activated receptor delta signaling (AID 588534; calls by dose curve;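 further: 0% = DMSO basal wells and 100% = positive control agonist at 10 µM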)
In short: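 Cell-based beta-lactamase reporter assay run in agonist mode: cells seeded and incubated 5 hrs at 37 C, compounds added and incubated 18 hrs at 37 C. CCF4 dye fluorescence read after 2 hrs at RT; EC50 and efficacy from Hill fits.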

[24] = target: Vitamin D3 receptor (Homo sapiens) (UniProt P11473); assay: qHTS assay for small molecule agonists of vitamin D receptor signaling (AID 588543; calls by dose curve;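 further: 0% = DMSO basal and 100% = reference agonist control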)
In short: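 β-lactamase reporter, VDR-UAS-bla HEK293T, agonist mode. Cells plated 5 h at 37 °C, compound titration 16 h at 37 °C, CCF4 dye 2 h RT, ratio 460/530 nm. Hill fit → EC50, efficacy vs 50 nM 1α,25-(OH)2D3.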

[25] = target: Voltage-gated inwardly rectifying potassium channel KCNH2 (Homo sapiens) (UniProt Q12809); assay: qHTS Assay for Small Molecule Inhibitors of the Human hERG Channel Activity (AID 588834);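 further: top concentration of the series differs between compounds; on the % scale 0 is the no-effect control and ±100 the full control effect; lower thallium flux fluorescence means stronger hERG block; nearly all actives have a fitted effect of over 50% in size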
In short: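 Concentration-response qHTS measuring drop in thallium-sensitive dye signal. U2OS cells carrying BacMam hERG; compound exposure ~10 min, then stimulation buffer and 2 min read at 1 sec intervals.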

[26] = qHTS assay for small molecule disruptors of the mitochondrial membrane potential - 1 hr assay (AID 651754; calls by dose curve; further: potency means the concentration at half of the fitted maximal effect; nearly all actives have a fitted effect of over 35% in size)
In short: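 HepG2 cells, attached overnight at 37C, were exposed to compound or DMSO vehicle for 1 hr at 37C, 5% CO2, then stained with Mito-MPS dye for 30 min. Red aggregate versus green monomer fluorescence reports membrane potential.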

[27] = qHTS assay for small molecule disruptors of the mitochondrial membrane potential - 5 hr assay (AID 651755; calls by dose curve; further: potency means the concentration at half of the fitted maximal effect; nearly all actives have a fitted effect of over 40% in size)
In short: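 HepG2 cells, attached overnight at 37C, were exposed to compound or DMSO for 5 hr at 37C, 5% CO2. Mito-MPS dye was then added for 30 min, and fluorescence read at 490/535 nm (monomers) and 540/590 nm (aggregates).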

[28] = target: Tumor necrosis factor (Homo sapiens) (UniProt P01375); assay: qHTS assay to identify small molecules that stimulate Tumor Necrosis Factor-alpha (TNF-alpha) secretion (AID 651757; active means well fitted curve in the direction sought with a large enough effect in the signal ratio; inconclusive means small, poorly fitted or top-dose-only effect, or a change in a side signal; inactive means no such curve, though single readings can be large or run the other way; the % refers to the signal ratio; further: 0% is about no effect)
In short: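 THP-1 cells were exposed to compounds for 17 hrs at 37 C, after which secreted TNF-alpha was measured by homogeneous HTRF (TR-FRET) using cryptate- and XL665-labeled anti-TNF-alpha antibodies, read after 3 hr at room temperature.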

[29] = qHTS assay for environmental chemicals that activate the Aryl hydrocarbon Receptor (AhR) signaling pathway (AID 651777); settings: 1A2-DRE human hepatoma cells, luciferase, 24 h; activation: hits give high values; further: % of control where 0% means no effect; nearly all actives have a fitted effect of over 15% in size
In short: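 Quantitative HTS in stably transfected human liver-derived cells whose luciferase gene sits downstream of the CYP1A2 promoter and dioxin response element. After 24 hr exposure at 37 C, One-Glo luminescence was measured.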

[30] = target: Peroxisome proliferator-activated receptor alpha (Homo sapiens) (UniProt Q07869); assay: qHTS assay for small molecule agonists of the peroxisome proliferator-activated receptor alpha (PPARalpha) signaling pathway (AID 651778); settings: PathHunter PPARalpha complementation, chemiluminescence, 6 h; max response: hits give high values; further: % of control where 0% means no effect
In short: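 Cells plated at 2,000/well and held overnight at 37 C, 5% CO2, then compound added by pin tool for 6 hr; after PathHunter detection reagent and 60 min at room temperature, chemiluminescence from enzyme complementation was read.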

[31] = qHTS assay for small molecule agonists of the antioxidant response element (ARE) signaling pathway measured by Nrf2-dependant transcriptional activity (AID 720636; active means well fitted curve in the direction sought with a large enough effect in the repeat runs; inconclusive means weak or mixed curves; inactive means no such curve, though single readings can be large; an effect the other way counts as inactive or inconclusive; further: % of control where 0% means no effect)
In short: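 Quantitative HTS format in HepG2 cells stably expressing an ARE-luciferase reporter; 16 hr compound treatment at 37 C, luciferase signal detected with ONE-Glo.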

[32] = qHTS assay for small molecule antagonists of the retinoid-related orphan receptor gamma (ROR-gamma) signaling pathway - cell viability counter screen (AID 720652; active means well fitted curve in the direction sought with a large enough effect in the repeat runs; inconclusive means weak or mixed curves; inactive means no such curve, though single readings can be large; an effect the other way counts as inactive or inconclusive;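 further: CHO reporter cells with doxycycline-induced ROR-gamma expression; series mostly up to about 92 µM; compound exposure lasted 16 hr before ATP read; on the % scale 0 is the no-effect control and ±100 the full control effect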)
In short: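 Counter screen in CHO cells carrying TET-inducible ROR-gamma and an ROR response element-luciferase reporter; cells plated 5 hr, compound pinned, doxycycline added, then 16 hr at 37 C. Viability read as intracellular ATP by CellTiter-Glo luminescence.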

[33] = qHTS assay for small molecule agonists of the antioxidant response element (ARE) signaling pathway measured by Nrf2-dependant transcriptional activity - cell viability counter screen (AID 720653; active means well fitted curve in the direction sought with a large enough effect in the repeat runs; inconclusive means weak or mixed curves; inactive means no such curve, though single readings can be large; an effect the other way counts as inactive or inconclusive; further: on the % scale 0 is the no-effect control and ±100 the full control effect); settings: ARE-bla HepG2 viability, CellTiter-Glo ATP luminescence, 16 h; max response: hits give low values
In short: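 ARE-bla HepG2 cells (2,000/well) rested 5 hrs at 37C/5% CO2, then exposed to compounds in DMSO for 16 hrs. Viability was read in the same wells as intracellular ATP by luminescence, 30 min at room temperature after reagent addition.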

[34] = qHTS assay for cell viability of HEK293 cells (AID 743288); settings: ATP luminescence (CellTiter-Glo), 18 h; max response: hits give low values
In short: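 Environmental chemicals tested in qHTS format against parental HEK293 cells; 18 h treatment, 37 C; read-out ATP luminescence (CellTiter-Glo), 30 min RT development.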

[35] = qHTS assay for cell viability of the p53RE-bla HCT-116 cell line (AID 743292)
In short: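 Viability of compound-treated p53RE-bla HCT-116 cells is taken from ATP-dependent luciferase luminescence. Treatment lasts 16 h at 37 C after a 5 h settling period; detection follows 30 min at room temperature.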

[36] = qHTS assay for small molecule activators of the human pregnane X receptor (PXR) signaling pathway (AID 720659; call rule not given here; further: 0% is about no effect)

Chain of Glucocorticoid receptor (Homo sapiens) (P04150 whole entry, looked up): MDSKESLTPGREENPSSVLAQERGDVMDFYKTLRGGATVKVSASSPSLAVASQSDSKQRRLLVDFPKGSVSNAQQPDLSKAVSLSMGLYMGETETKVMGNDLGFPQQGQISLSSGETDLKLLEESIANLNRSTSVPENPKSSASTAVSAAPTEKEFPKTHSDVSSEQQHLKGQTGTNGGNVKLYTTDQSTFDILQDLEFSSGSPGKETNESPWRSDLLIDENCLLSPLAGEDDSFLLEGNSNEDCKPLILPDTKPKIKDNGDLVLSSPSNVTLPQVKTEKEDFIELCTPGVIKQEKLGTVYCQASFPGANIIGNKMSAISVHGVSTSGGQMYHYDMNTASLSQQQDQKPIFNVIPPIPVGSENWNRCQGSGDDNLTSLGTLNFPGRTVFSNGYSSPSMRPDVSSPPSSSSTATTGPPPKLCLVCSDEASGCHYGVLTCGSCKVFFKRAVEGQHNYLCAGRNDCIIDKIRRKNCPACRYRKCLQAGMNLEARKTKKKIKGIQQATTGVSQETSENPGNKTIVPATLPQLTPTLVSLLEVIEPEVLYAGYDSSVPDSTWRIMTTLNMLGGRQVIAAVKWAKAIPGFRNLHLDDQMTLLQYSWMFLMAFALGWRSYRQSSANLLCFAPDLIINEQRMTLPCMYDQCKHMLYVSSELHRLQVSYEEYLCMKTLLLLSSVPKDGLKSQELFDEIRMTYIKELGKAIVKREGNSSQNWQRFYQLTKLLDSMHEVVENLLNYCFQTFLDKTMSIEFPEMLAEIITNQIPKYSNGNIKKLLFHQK
Chain of Peroxisome proliferator-activated receptor delta (Homo sapiens) (Q03181 whole entry, looked up): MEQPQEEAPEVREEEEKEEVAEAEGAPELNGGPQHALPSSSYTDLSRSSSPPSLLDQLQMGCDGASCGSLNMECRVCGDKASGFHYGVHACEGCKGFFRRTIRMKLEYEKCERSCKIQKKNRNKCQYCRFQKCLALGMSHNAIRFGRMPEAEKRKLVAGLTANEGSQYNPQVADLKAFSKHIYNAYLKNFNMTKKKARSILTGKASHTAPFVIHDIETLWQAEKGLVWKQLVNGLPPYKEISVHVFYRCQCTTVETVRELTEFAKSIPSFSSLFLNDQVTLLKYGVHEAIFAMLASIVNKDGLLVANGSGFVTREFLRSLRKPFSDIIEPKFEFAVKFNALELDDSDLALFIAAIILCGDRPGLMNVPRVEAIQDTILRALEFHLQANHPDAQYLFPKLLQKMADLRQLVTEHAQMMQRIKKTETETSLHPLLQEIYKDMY
Chain of Tumor necrosis factor (Homo sapiens) (P01375 whole entry, looked up): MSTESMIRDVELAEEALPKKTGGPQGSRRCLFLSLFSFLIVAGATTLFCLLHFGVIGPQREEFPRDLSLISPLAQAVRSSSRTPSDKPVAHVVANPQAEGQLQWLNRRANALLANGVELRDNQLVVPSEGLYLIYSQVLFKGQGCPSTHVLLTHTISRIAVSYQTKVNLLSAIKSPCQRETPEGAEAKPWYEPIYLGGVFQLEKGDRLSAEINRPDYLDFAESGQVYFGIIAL
Chain of Voltage-gated inwardly rectifying potassium channel KCNH2 (Homo sapiens) (Q12809 whole entry, looked up): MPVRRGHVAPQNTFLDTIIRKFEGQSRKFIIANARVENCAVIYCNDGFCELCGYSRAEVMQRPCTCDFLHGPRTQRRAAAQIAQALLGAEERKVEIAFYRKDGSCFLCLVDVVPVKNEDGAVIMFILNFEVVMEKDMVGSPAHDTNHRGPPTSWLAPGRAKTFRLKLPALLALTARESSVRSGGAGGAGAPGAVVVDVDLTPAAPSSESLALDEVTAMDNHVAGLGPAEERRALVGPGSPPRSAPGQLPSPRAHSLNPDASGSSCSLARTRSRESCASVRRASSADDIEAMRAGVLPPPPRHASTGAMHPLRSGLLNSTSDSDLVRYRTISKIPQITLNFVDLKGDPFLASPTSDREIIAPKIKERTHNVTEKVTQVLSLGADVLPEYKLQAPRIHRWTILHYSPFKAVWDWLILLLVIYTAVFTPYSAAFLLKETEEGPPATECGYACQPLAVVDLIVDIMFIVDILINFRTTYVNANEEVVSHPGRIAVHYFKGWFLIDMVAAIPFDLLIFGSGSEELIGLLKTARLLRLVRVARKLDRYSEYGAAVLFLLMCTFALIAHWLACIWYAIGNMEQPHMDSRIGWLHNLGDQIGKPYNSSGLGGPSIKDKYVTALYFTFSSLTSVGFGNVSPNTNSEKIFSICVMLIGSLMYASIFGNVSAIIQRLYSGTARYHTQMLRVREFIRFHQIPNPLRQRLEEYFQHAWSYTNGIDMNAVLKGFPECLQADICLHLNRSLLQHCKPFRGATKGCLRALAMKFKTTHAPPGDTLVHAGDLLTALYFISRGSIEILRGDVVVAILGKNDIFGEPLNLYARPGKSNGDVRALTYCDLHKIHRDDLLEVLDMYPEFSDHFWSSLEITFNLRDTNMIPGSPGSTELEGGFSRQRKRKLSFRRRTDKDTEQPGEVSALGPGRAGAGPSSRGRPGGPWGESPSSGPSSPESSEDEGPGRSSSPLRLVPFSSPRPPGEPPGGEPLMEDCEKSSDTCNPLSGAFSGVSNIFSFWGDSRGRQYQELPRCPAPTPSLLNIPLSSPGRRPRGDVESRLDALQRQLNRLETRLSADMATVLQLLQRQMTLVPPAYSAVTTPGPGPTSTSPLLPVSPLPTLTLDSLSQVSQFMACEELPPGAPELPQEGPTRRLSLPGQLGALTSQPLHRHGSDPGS
Chain of Estrogen receptor (Homo sapiens) (P03372 whole entry, looked up): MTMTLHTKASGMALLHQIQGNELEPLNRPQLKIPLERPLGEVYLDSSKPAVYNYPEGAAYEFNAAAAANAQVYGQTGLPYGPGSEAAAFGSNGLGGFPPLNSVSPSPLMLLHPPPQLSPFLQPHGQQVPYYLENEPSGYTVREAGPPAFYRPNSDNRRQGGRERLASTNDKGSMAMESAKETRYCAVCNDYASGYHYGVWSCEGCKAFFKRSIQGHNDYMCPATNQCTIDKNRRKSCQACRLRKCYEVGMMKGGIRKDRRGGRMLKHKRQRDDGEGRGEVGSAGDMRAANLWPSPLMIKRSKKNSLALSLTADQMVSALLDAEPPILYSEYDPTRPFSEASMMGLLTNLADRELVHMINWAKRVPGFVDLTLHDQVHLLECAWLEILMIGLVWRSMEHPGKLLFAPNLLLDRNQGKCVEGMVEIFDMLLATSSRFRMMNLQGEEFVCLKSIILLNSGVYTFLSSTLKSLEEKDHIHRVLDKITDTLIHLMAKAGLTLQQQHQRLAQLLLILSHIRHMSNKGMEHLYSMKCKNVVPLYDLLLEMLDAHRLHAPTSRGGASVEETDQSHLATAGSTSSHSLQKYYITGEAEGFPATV
Chain of Vitamin D3 receptor (Homo sapiens) (P11473 whole entry, looked up): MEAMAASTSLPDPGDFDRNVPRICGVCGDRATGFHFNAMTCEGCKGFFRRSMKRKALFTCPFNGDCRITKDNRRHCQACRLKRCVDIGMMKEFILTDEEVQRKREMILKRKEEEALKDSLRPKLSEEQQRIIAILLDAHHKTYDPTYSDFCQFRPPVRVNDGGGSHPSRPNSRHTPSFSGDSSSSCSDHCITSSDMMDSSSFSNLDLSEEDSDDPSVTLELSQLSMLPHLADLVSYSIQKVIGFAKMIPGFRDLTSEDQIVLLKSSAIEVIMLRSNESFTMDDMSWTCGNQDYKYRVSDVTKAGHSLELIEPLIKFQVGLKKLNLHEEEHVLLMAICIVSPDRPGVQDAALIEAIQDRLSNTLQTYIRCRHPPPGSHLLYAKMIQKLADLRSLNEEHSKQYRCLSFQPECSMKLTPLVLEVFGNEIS
Chain of Peroxisome proliferator-activated receptor alpha (Homo sapiens) (Q07869 whole entry, looked up): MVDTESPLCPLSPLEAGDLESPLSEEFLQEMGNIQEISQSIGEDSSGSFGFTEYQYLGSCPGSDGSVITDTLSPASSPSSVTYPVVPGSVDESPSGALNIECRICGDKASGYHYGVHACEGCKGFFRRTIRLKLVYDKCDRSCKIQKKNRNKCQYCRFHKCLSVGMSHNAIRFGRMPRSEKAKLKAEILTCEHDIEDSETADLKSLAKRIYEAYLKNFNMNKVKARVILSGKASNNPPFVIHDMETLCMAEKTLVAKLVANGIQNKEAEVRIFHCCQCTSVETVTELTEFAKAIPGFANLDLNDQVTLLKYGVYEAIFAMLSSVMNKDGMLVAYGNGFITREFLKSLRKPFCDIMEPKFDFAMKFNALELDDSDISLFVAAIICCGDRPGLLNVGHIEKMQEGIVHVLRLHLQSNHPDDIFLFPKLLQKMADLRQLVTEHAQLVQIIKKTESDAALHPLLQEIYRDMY

Oc1c(Br)c(Br)c(Br)c(Br)c1Br
active: Potency [20] 39.8 µM [inconclusive] | Potency [22] 39.8 µM | Potency [26] 33.5 µM | Potency [27] 33.5 µM
inactive: Potency [1] | Potency [2] | Potency [3] | Potency [4] | Potency [5] | Potency [6] | Potency [7] | Potency [8] | Potency [9] | Potency [10] | Potency [11] | Potency [12] | Potency [13] | Potency [14] | Potency [15] | Potency [16] | Potency [17] | Potency [18] | Potency [19] | activation [21] 3.02% | outcome [23] | outcome [24] | Potency [25] | Potency [28] | activation [29] 0.143% | max response [30] 10% | Potency [31] | Potency [32] | max response [33] -1.75% | max response [34] -15.8% | Potency [35] | outcome [36]
